From paper PMC4336329 (PLoS ONE, 2015)
The whole screen tested about 310,000 compounds, of which about 14,000 (4.5%) showed an effect of 50% or more. Effects have a minus sign here. Many of the other results were omitted from the sample, so strong results are more common in it than they were.

biological target: human ether-à-go-go-related gene (hERG) potassium channel (human, UniProt Q12809); assay: primary screen, population patch clamp on CHO cells stably expressing hERG; higher = less effect of the substance
Sequence (Q12809 whole entry, looked up): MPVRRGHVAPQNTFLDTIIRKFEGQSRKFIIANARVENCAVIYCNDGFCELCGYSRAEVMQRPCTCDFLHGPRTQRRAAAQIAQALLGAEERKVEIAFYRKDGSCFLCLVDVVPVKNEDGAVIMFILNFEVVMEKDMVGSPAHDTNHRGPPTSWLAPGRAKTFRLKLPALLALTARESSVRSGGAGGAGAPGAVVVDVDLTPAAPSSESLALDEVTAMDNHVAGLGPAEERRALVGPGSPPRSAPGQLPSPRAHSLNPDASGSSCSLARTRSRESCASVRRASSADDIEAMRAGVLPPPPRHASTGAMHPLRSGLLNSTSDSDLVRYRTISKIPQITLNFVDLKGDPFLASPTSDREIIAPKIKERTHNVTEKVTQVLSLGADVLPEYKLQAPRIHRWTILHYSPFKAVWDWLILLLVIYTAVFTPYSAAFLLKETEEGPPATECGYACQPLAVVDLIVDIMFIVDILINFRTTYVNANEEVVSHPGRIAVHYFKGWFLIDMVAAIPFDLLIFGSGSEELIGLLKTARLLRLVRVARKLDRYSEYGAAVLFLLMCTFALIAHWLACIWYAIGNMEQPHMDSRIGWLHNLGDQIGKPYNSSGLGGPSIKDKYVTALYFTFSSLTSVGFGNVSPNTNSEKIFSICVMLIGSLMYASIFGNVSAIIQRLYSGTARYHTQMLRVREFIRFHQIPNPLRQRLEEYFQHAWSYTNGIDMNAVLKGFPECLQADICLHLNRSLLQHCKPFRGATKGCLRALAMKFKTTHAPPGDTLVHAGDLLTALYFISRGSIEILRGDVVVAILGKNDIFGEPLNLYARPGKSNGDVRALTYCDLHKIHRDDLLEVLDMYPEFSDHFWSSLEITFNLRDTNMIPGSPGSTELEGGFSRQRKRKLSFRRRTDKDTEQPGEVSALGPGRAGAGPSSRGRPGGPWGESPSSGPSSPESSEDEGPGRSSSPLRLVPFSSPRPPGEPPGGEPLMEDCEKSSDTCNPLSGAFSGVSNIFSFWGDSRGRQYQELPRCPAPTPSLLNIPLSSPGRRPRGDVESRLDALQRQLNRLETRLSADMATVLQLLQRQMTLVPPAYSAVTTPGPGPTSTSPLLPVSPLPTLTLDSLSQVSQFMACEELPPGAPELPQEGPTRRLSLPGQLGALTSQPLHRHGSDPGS
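Also: peak tail current of the secondary pulse compared with the same well before compound.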

Compared with `Cc1ccc(-n2c(-c3ccncc3)n[nH]c2=S)c(C)c1`, `Cc1ccc2c(c1)Sc1ccccc1CC2=O` is lower in “hERG current change (%, negative = inhibition) at 10uM” value: 13.7% for the first, -20.9% for the second.

Going from `O=C(CSCc1ccccc1)N1CCN(Cc2ccc3c(c2)OCO3)CC1` to `C/C(=C\c1ccccc1)C(=O)N1CCN(Cc2ccc3c(c2)OCO3)CC1`, the “hERG current change (%, negative = inhibition) at 10uM” value falls from -22% to -51.6%.

First: COc1ccsc1C(=O)N1CCN(Cc2ccc3c(c2)OCO3)CC1
Second: COC(=O)c1ccsc1NC(=O)CN1CCN(Cc2ccc3c(c2)OCO3)CC1
The “hERG current change (%, negative = inhibition) at 10uM” value of the first is higher: -16.5% for the first, -78.4% for the second.

First: Fc1ccc(N2CCN(Cc3ccc4c(c3)OCO4)CC2)cc1
Second: Oc1cc2c(cc1CN1CCN(c3ccc(F)cc3)CC1)OCO2
The “hERG current change (%, negative = inhibition) at 10uM” value of the first is lower: -51.3% for the first, -1.5% for the second.

Going from `COC(=O)c1c(NC(=O)CN2CCN(Cc3ccc4c(c3)OCO4)CC2)sc(C)c1C.O=C(O)C(=O)O` to `CCOc1cc(N2CCOCC2)c(OCC)cc1NC(=O)CN1CCN(Cc2ccc3c(c2)OCO3)CC1.Cl`, the “hERG current change (%, negative = inhibition) at 10uM” value falls from -28.9% to -55.8%.

First: CCOc1cc(N2CCOCC2)c(OCC)cc1NC(=O)CN1CCCC1
Second: CCOc1cc(N2CCOCC2)c(OCC)cc1NC(=O)CN1CCC(Cc2ccccc2)CC1
The “hERG current change (%, negative = inhibition) at 10uM” value of the first is higher: 6.63% for the first, -3.67% for the second.

Going from `Fc1ccc(N2CCN(Cc3cc4c(cc3Br)OCO4)CC2)cc1` to `CC(C)CC(=O)N1CCN(Cc2ccc3c(c2)OCO3)CC1`, the “hERG current change (%, negative = inhibition) at 10uM” value falls from 7.74% to 0.479%.

Going from `O=C1CC(Cc2ccc(Cl)cc2)C(=O)N1c1ccccn1` (stereo not drawn) to `O=C1Cc2ccccc2Sc2ccc(Cl)cc21`, the “hERG current change (%, negative = inhibition) at 10uM” value rises from 1.83% to 16%.

Going from `CCOc1ccc(NC(=O)[C@@H](NC(=O)c2ccccc2)[C@@H](C)CC)cc1` to `CC(=O)Nc1ccc(NC(=O)c2cccc(S(=O)(=O)N(C)C3CCCCC3)c2)cc1`, the “hERG current change (%, negative = inhibition) at 10uM” value rises from 2.26% to 6.97%.

Going from `CCC(C)NC(=O)CSc1c2c(nc3ccccc13)CCCC2` (stereo not drawn) to `C[N+]1(CC(=O)NNc2c3ccccc3nc3ccccc23)CCOCC1.[Br-]`, the “hERG current change (%, negative = inhibition) at 10uM” value rises from -7.98% to 3.64%.

Compared with `O=C(N/N=C/c1ccc([N+](=O)[O-])s1)c1cccnc1`, `Cc1ccnc(NC(=O)c2oc3ccccc3c2C)c1` is higher in “hERG current change (%, negative = inhibition) at 10uM” value: 5.77% for the first, 24.7% for the second.

Compared with `Cc1cc(C)nc(Sc2nc(C)nc3c2oc2ccccc23)n1`, `COc1ccc(-c2csc(-c3cc4ccccc4oc3=N)n2)cc1` is lower in “hERG current change (%, negative = inhibition) at 10uM” value: -1.57% for the first, -4.44% for the second.

First: CCc1ccc(S(=O)(=O)Nc2c(NC3CCCCC3)c3ccccc3oc2=O)cc1
Second: Cc1ccc(NC(=O)c2cccc(S(=O)(=O)N(C)C3CCCCC3)c2)nc1
The “hERG current change (%, negative = inhibition) at 10uM” value of the first is higher: -3.7% for the first, -34.7% for the second.

First: CC1CN(S(=O)(=O)c2ccc(C(=O)N3CCc4ccccc43)cc2)CC(C)O1 (stereo not drawn)
Second: COc1ccccc1NC(=O)C1CCN(S(=O)(=O)c2cccs2)CC1
The “hERG current change (%, negative = inhibition) at 10uM” value of the first is higher: 15.9% for the first, -7.13% for the second.

First: CN(C1CCCCC1)S(=O)(=O)c1cccc(C(=O)Nc2ccccn2)c1
Second: c1ccc(-c2ccccc2OCCN2CCCC2)cc1
The “hERG current change (%, negative = inhibition) at 10uM” value of the first is lower: -53.7% for the first, -26.6% for the second.

Going from `Cl.O.O=C1Cc2ccccc2Sc2c(OCCN3CCCCC3)cccc21` to `Cl.O=C1Cc2ccccc2Sc2cc(OCCCN3CCCCC3)ccc21`, the “hERG current change (%, negative = inhibition) at 10uM” value falls from -63.4% to -69.8%.

Going from `CN(C)CCCOc1ccc2c(c1)Sc1ccccc1CC2=O.Cl` to `CN(C)CCOc1ccc2c(c1)Sc1ccccc1CC2=O.Cl`, the “hERG current change (%, negative = inhibition) at 10uM” value rises from -74.3% to -64.8%.

Going from `O=C1Cc2ccccc2Sc2ccc(O)cc21` to `O=C1Cc2ccccc2Sc2ccccc21`, the “hERG current change (%, negative = inhibition) at 10uM” value falls from 16.4% to 1.13%.

First: Cc1cccc(OCCCN2CCCCCC2)c1
Second: COc1cccc(OCCCN2CCCCC2)c1
The “hERG current change (%, negative = inhibition) at 10uM” value of the first is lower: -28.2% for the first, -16.2% for the second.

Going from `Cc1cccc2c1Sc1ccccc1CC2=O` to `O=C(O)/C=C1\NC(=O)c2ccccc21`, the “hERG current change (%, negative = inhibition) at 10uM” value rises from 0.0655% to 17%.

First: O=C(O)c1n[nH]c2ccccc12
Second: c1ccc2[nH]c(CN3CCCCC3)nc2c1
The “hERG current change (%, negative = inhibition) at 10uM” value of the first is lower: -4.09% for the first, 1.41% for the second.

Going from `COC(=O)C(=Nc1ccccc1)/C(C(=O)C(=O)N(C)c1ccccc1)=C(\O)c1ccccc1` to `CCCC(=O)N1CCN(c2ccc(NC(=O)c3ccc(Br)o3)cc2)CC1`, the “hERG current change (%, negative = inhibition) at 10uM” value falls from 22.7% to -8.1%.

For `CC1(C)CCCC2=C1CC1C(=O)N(Cc3cccnc3)C(=O)C1C2` (stereo not drawn), the “hERG current change (%, negative = inhibition) at 10uM” value was -5.71%.
